Test results reported in ChEMBL document CHEMBL3988442, “University of Dundee, Small-Polar-MMV Screening Library” (2021).
The whole screen tested about 48,000 compounds, of which about 13,000 (27%) showed an effect of 50% or more. The list shows a part of the results.

System: Wolbachia pipientis
Assay: Anti-Wolbachia Cell-Based Screen
Format: functional
Parameters: scale not given: in the data most compounds retested in dose-response had high values
Details: 5 µM

SMILES	Percent Effect
CN1CCC(c2nccnc2Nc2cnccn2)CC1	94.48%
Cc1nc(CN2CCN(CC(=O)Nc3c(C)cccc3C)CC2)no1	0.7695%
CC(C)N(CCNC(=O)c1ccc(S(=O)(=O)NC2CC2)cc1)C(C)C	-4.232%
COc1ccc(CC(=O)N2CC[C@@H](OC)[C@@H]2Cc2cccnc2)cc1.O=C(O)C(F)(F)F	135%
CCOCC1COCCC12CCN(C(=O)CC1=CCCCC1)CC2 (stereo not given)	-10.97%
CCOc1ccnc(N2CCCN(c3nc(CC)ns3)CC2)n1	2.862%
Cc1cnc(C(=O)N2CCCC(c3c(C)c(=O)nc4n3CCC4)C2)cn1.Cl (stereo not given)	99.49%
CCNc1ccnc(N2CCN(Cc3ncccc3C)CC2)n1	0.1311%
O=C1CC(c2ccccc2)c2cnn(C3CCCC3)c2N1 (stereo not given)	5.906%
COC1CCN(C(=O)COC(C)=O)CC(=O)N(C)c2ccccc21 (stereo not given)	102.8%
CC(C)N(CC(N)=O)CC(=O)NCCc1c(F)cccc1F	4.922%
O=C(NCC1CC1)C1CSCN1S(=O)(=O)c1cccc(F)c1 (stereo not given)	-6.551%
O=C(C1CCCN(c2nc3ccccc3cc2CO)C1)N1CCCC1 (stereo not given)	10.01%
CCc1noc(C(C)N2CCN(Cc3noc(C)n3)CC2)n1 (stereo not given)	-22.55%
Cc1ccc(-c2cn[nH]c2C2CCCN(c3cc(N)ncn3)C2)cc1 (stereo not given)	-31.64%
CC1CN(C)c2ccccc2CN1C(=O)c1ccncc1 (stereo not given)	-3.17%
CNc1nc(N2CCC3(CCCNC3=O)C2)nc2c1CCC2 (stereo not given)	-0.1969%
Cc1cc(CN(C)C(=O)C2CCCN(C(=O)c3cccs3)C2)no1 (stereo not given)	-2.385%
Cn1ccnc1COc1ccc(CN2CCN(CCO)CC2)cc1	-5.223%
COc1cccc(CC(=O)N2CCC(Cc3nnc(SC)n3C)CC2)c1	13.49%
CCC(C)(NCC(=O)NC(C)C)c1nc(C)cs1 (stereo not given)	4.424%
COCCN1CCC(NC(=O)Cn2cc(C)c3ccccc32)CC1	-24.59%
O=c1cc(CN2CCCC2)nc2n1CCCN(CC1CCOCC1)C2	2.964%

SMILES	Percent Effect
O=C(Cn1cc(NC(=O)c2ccc(F)cc2F)cn1)NC1CCCC1	5.692%
COCCC(=O)N1Cc2nc3c(C)c(-c4cccs4)nn3c(O)c2C1	108.4%
Cc1nc(N2CCC(C(O)c3nccn3C)CC2)c2sccc2n1 (stereo not given)	-1.351%
COc1ccc(C(=O)NCCc2nnc3ccccn23)c(OC)c1	-1.311%
CS(=O)(=O)N1CC(c2nc[nH]n2)c2cc(C(=O)NC3CC3)ccc21 (stereo not given)	-11.05%
CNC(=O)c1cccc(CNC2CCCSc3ccccc32)c1 (stereo not given)	-0.5699%
CCOC(=O)c1nnc2ccccc2c1N1CCN(CC)CC1	-7.556%
Cc1noc(-c2ccc(N3CCCC(C(=O)c4nccn4C)C3)nc2)n1 (stereo not given)	20.25%
CCOCC1CN(C(=O)c2cnoc2C)Cc2cn(CC3CC3)nc21 (stereo not given)	-17.44%
Nc1cc2c(nn1)CCN(C(=O)c1csc(-c3ccco3)n1)C2	-0.9791%
CC(=O)N1CC[C@H](c2nnc(Cc3c[nH]c4ccccc34)o2)C1	-6.086%
CC(C(=O)NC1CCCC1)S(=O)(=O)Cc1noc(C(C)(C)C)n1 (stereo not given)	6.849%
NC(=O)CCN(CC(=O)NCc1ccccn1)c1ccc(F)cc1	119%
O=C1CN(C(=O)c2cc(Cl)ccc2F)c2ccccc2N1	1.511%
O=C(NCc1ccc(OCC2CC2)nc1)Nc1c(F)cccc1F	-3.933%
Cc1ccc(CN2CCc3[nH]nc(C(=O)N(C)C)c3C2)o1.O=C(O)C(F)(F)F	3.694%
O=C(c1cc(-c2ccn(CC3CC3)n2)n2ccccc12)N1CCOCC1	-12.76%
Cc1nn(C)c(C)c1NC(=O)CN1CCN(c2nccs2)C(C)C1 (stereo not given)	107.6%
O=C(CCc1ccc2c(c1)CCO2)Nc1nnn[nH]1	108.2%
Cc1nn(C)c(C)c1CN(C(=O)c1cc(Cl)c[nH]c1=O)C(C)C	-11.33%
O=C(Nc1ccnc2ccnn12)c1ccc(N2CCC(O)CC2)cc1	5.741%
CN(Cc1nncn1C)c1nccc(N2CCC(O)CC2)n1	2.442%
Cc1cc(Cl)ccc1-n1ncc(C(=O)N(C)CCc2ccccn2)c1N	185.4%

SMILES	Percent Effect
COc1ccc(C(=O)NCCCC2(C3OCCO3)CCOCC2)cc1	0.9631%
COc1cccc(CN2CCN(c3noc(C(C)C)n3)CC2)c1F	-2.027%
Cn1ccc(CS(=O)(=O)Cc2ccccc2)cc1=O	-1.625%
CN(C)C(=O)N1C[C@@H]2CC[C@H](C1)N(C(=O)CCCn1cncn1)C2	-23.9%
NC(=O)CCC1CCCN(Cc2cnc(N3CCCCC3)nc2)C1 (stereo not given)	104.2%
COCc1cnc2n1CCN(C(=O)c1cnc3ccccc3c1)C2C (stereo not given)	-17.18%
Cc1nccn1[C@@H]1CC[C@@H](NC(=O)Cn2c(C)nc3ccccc32)[C@H]1O	99.52%
Cc1ccc(CN(Cc2[nH]cnc2C)C2CC(C)(C)NC(C)(C)C2)o1.O=C(O)CC(O)(CC(=O)O)C(=O)O	115.3%
Brc1cccc(-c2noc(CN3CCOCC3)n2)c1	107.1%
COc1c(C(=O)NC(C)CC(=O)c2cccs2)c(C)nn1C (stereo not given)	88.78%
CNc1ncc(CN(C)C(=O)[C@@]23CNC[C@@H]2CN(C2CCCC2)C3)cn1	3.616%
CC(NC(=O)c1ccc(CS(C)(=O)=O)o1)c1ccc(F)c(F)c1 (stereo not given)	-18.18%
CS(=O)(=O)c1ccc(-c2ccccc2C(=O)O)cc1	122%
Cc1nc2c(c(N[C@H](C(N)=O)C(C)C)n1)Cc1ccccc1OC2	105%
CN(C)C1CCCN(C(=O)c2ccc3sc4c(c3c2)CCNC4=O)CC1 (stereo not given)	-3.9%
CC(Cc1ccco1)NC(=O)NCc1ncnn1C (stereo not given)	9.946%
Cc1ccc(NC2CCN(C(=O)c3ccc(F)c(C)c3)CC2)nn1	89.48%
CCC(CC)c1cc(CNC(=O)N2CCCC(c3ncc[nH]3)C2)on1 (stereo not given)	-2.928%
COCCN1CCc2ncnc(-c3ccccc3)c2CC1.O=C(O)C(F)(F)F	98.59%
CN(C)c1ncc(-c2ccc(C(N)=O)cc2)c(C2CNCCO2)n1 (stereo not given)	99.82%
CCOc1ccc(NC(=O)NCC(C)(O)c2cccs2)cc1 (stereo not given)	123.8%
Nc1nc2c(c(N3CCOCC3)n1)CCN(C(=O)c1ccc[nH]1)CC2	39.51%
CCc1nc(CN(C)CC2CCN(CCO)CC2)no1	-13.45%

SMILES	Percent Effect
COC(=O)CCNC(=O)c1ccc(OCc2ccccc2)nc1	0.7688%
COc1ccc(C(=O)NS(=O)(=O)c2ccc(CNC(C)=O)s2)cc1	-0.9731%
O=C(NCc1cccc(N2CC=CC2)c1)NC1CC1	1.832%
O=S(=O)(Nc1cnn(C2CCOCC2)c1)c1ccc(Br)cc1	132.2%
COc1cccc(C2C3=C(COC3=O)Nc3[nH]nc(C)c32)c1OC (stereo not given)	3.331%
CO[C@@H]1CC[C@H]2[C@H]1OCCN2S(=O)(=O)c1cn(C)cn1	-3.329%
CCC(Nc1cccc(OC)c1)C(=O)N(CCO)Cc1nccs1 (stereo not given)	-9.396%
N#Cc1ccc(CNC(=O)NC2CCN(CC(F)(F)F)C2)cc1 (stereo not given)	9.13%
Cc1nonc1CN(C)c1nc(-c2ccco2)nc2c1CCN(C)CC2	97.89%
COc1cc(CNC(=O)N2CCCC2c2cc(C)no2)ccn1 (stereo not given)	-13.9%
O=C1CCCN1CCC1CCCCN1C(=O)c1ccc(SCCO)cc1 (stereo not given)	10.34%
Cc1cc(F)ccc1-n1cc(O)c(C(=O)NCC2(O)CCC2)n1	99.53%
Cc1c(O)oc(-c2ccc(Br)cc2)nc1=O	-7.091%
CC(C)c1ocnc1C(=O)N1CCCC(c2ccn[nH]2)C1 (stereo not given)	-7.734%
O=C(NC1CC1)[C@H]1CC[C@@H]2[C@@H](CCN2c2ncc(F)cn2)O1.O=C(O)C(F)(F)F	-10.92%
CC1COCCN1C(=O)c1cccc(OCc2cscn2)c1 (stereo not given)	-3.154%
COc1cccc(CC(=O)NCC(Cc2ccc(F)cc2)C(N)=O)c1 (stereo not given)	112.8%
Cc1nc(CN2CCC(C(=O)O)(n3ccc(C(C)C)n3)CC2)co1	99.57%
COCC(=O)N1CCC(c2n[nH]c3nccnc23)CC1	142.1%
Cc1noc(C(C)C)c1C(=O)NCC(c1cccc(F)c1)N(C)C (stereo not given)	-3.913%
COCC(=O)N1CC[C@@H]2O[C@H](COCc3csc(C)n3)CC[C@@H]21	4.421%
